This is an account of results in ChEMBL document CHEMBL4513216, “Probing the Open Global Health Chemical Diversity Library for Multistage-Active Starting Points for Next-Generation Antimalarials” (ACS Infect Dis, 2020).

The structures appear in SMILES notation. The campaign covered roughly 68,000 compounds. About 2,700 (4%) showed an effect of 50% or more. The sample as a whole holds a higher share of strong results than the screen did.

The experiment concerns Plasmodium berghei. The experiment is described as follows: Screen against P. berghei liver stage (PbLuc), transformed with Luciferase, at 2uM. The experiment is classed as functional, HepG2. The note with it: tested at 2 uM.
With `COCCOc1ncccc1C(=O)Nc1ccc(-n2cncn2)c(F)c1`, the INHIBITION is 69.41%.

For `N#Cc1cnc2cc(F)cc(F)c2c1NC1CCN(CC(N)=O)CC1`, the INHIBITION is reported as -22.63%.

With `Cn1cc(CN2CC3(CCN(C(=O)c4cscn4)C3)C2)cn1`, the INHIBITION is on record as -9.1%.

With `Cc1cc(C2CCCN(Cc3cccnc3)C2)n[nH]1` (configuration not stated), the INHIBITION is 30.82%.

As for `COc1ccccc1C(=O)N(C)Cc1nnc2ccccn12`, the INHIBITION came to 40.82%.

Regarding `Cc1cc(C(=O)N2CCN(c3nc4c(C(C)C)cccc4s3)CC2)on1`, the INHIBITION worked out at 61.06%.

Turning to `CCN(CC)Cc1cc(C(=O)N2CCCC(O)(CO)C2)c(C)o1` (configuration not stated), the INHIBITION was 35.42%.

`O=C(NCc1cc[nH]n1)N1CCN(c2ccccc2Cl)CC1`: the INHIBITION is recorded as -56.99%.

For the molecule `CCc1cnc(N2CCc3ncnc(N4CCN(C)CC4)c3CC2)nc1`, the INHIBITION is recorded as -64.85%.

Regarding `Cc1noc(CNc2ccccc2C(=O)N2CCCC(O)C2)n1` (configuration not stated), the INHIBITION amounted to 74.11%.

As to `CN(CCO)CC1COCCN1C(=O)C1CCCCC1` (configuration not stated), the INHIBITION is -23.4%.

As to `CNc1cc(C2CCCN(C(=O)c3ccc(=O)[nH]n3)C2)ccn1` (configuration not stated), the INHIBITION came out at 27.54%.

For the molecule `COC(=O)N1CCCC(NC(=O)NCc2ccc(C)nc2)C1` (configuration not stated), the INHIBITION worked out at 22.07%.

`c1cnc(-c2nn3c(CN4CCCCC4)nnc3s2)cn1`: the INHIBITION was found to be 7.91%.

In the case of `CC(C)Oc1ccc(C(=O)N2CCCC2c2cnn(C)c2)cn1` (configuration not stated), the INHIBITION was 15.13%.

Take `Nc1nc(CN2CCCCC2Cn2cncn2)nc2ccccc12` (configuration not stated): the INHIBITION was -42.37%.

Regarding `CN(C)CC1(O)CCCN(c2noc(-c3ccccc3)n2)CC1` (configuration not stated), the INHIBITION is given as 12.55%.

In the case of `Cc1nc(CC(C)C)cc(C(=O)N2C[C@@H](CN(C)C)[C@@H](CO)C2)n1`, the INHIBITION is given as 3.46%.

As to `CCN(CC)C1(Cc2cc(-c3cccc(O)c3)on2)COC1`, the INHIBITION is given as 10.08%.

Turning to `c1ccc(-c2ncc(CN3CCCCC3CCn3cccn3)cn2)nc1` (configuration not stated), the INHIBITION was 11.38%.

Take `CC(Cc1ccccc1Cl)NC(=O)Nc1cnn(CC(N)=O)c1` (configuration not stated): the INHIBITION is -7.81%.

Turning to `NC(=O)NCCC(=O)N1CCC(c2cc(-c3ccccc3Cl)n[nH]2)CC1`, the INHIBITION is reported as 31.25%.

Take `O=C(NCC1CC1)C1CN(c2ncccn2)Cc2ccnn2C1` (configuration not stated): the INHIBITION is on record as 64.37%.

As for `Cc1ccccc1-n1cnc(Cl)c1CO`, the INHIBITION amounted to -40.04%.

In the case of `CC(C)CN1CCCC1c1ccc(C(=O)Nc2cn(C)nn2)s1` (configuration not stated), the INHIBITION turned out to be -28.11%.

On to `Cc1ccccc1OC1CCN(CC(=O)Nc2ccn(C)n2)CC1`, for which the INHIBITION is recorded as 9.02%.

Consider `COc1cc(N2C[C@@H]3COC[C@]3(COc3cccnc3)C2)ncn1`, for which the INHIBITION turned out to be -38.72%.

For `Cc1cc(CN2CCc3nc(-c4ccncc4)nc(O)c3CC2)c(C)s1`, the INHIBITION is 17.72%.

Regarding `CCCNC(c1ccc(F)cc1)c1cccnc1` (configuration not stated), the INHIBITION was 26.18%.

On to `Cc1nc(CN2CCOC(c3ccc(Cl)cc3)C2)oc1C` (configuration not stated), for which the INHIBITION worked out at 5.28%.

Regarding `CCCN1CCN(C(=O)Cc2cccnc2)[C@H]2CS(=O)(=O)C[C@H]21`, the INHIBITION is on record as 23.19%.

For `CN(C)CCNC(=O)c1ccccc1NC(=O)c1cc(Cl)ccc1Cl`, the INHIBITION is reported as 13.39%.

`CN(C)c1cc(C(=O)N2CCCC2)ccn1`: the INHIBITION was determined as -18.23%.

In the case of `CC1CN(Cc2nc(Cc3ccccc3F)no2)CCN1C` (configuration not stated), the INHIBITION is recorded as 17.25%.

With `O=C(NCCC1COc2ccccc2O1)c1ccc(N2CC(O)C2)nc1` (configuration not stated), the INHIBITION was 13.19%.

In the case of `c1ccc(SCCN2CCN(CCn3cncn3)CC2)cc1`, the INHIBITION is recorded as 30.62%.

In the case of `Cc1cccc(NCC(=O)Nc2cc(F)ccc2F)c1C(N)=O`, the INHIBITION amounted to 38.91%.

For the molecule `Fc1ccc(CNCc2nnc3n2CC(C(F)(F)F)CC3)cc1` (configuration not stated), the INHIBITION is given as 0.85%.

Regarding `COc1ccccc1C(=O)Nc1ccc(OC2CCN(C)CC2)cc1`, the INHIBITION worked out at 56.93%.

For the molecule `CN1CCOC(CNCC(=O)NCCc2ccc(F)cc2)C1` (configuration not stated), the INHIBITION is -8.14%.

Regarding `CCC1c2ccsc2CCN1C(=O)NCc1cccnc1OC` (configuration not stated), the INHIBITION is 66.27%.

With `COC(=O)CCCn1ccnc1-c1ccccc1`, the INHIBITION is 1.42%.

Consider `CNC(=O)CS(=O)(=O)Cc1ccc(OC)c(F)c1`, for which the INHIBITION is on record as 69.67%.

As to `CCN(CC)CCN(C)c1nc(-c2ccc(Cl)cc2)nc2c1CNC2`, the INHIBITION amounted to 81.59%.

In the case of `CC(CNC(=O)c1c[nH]nn1)Oc1ccccc1Br` (configuration not stated), the INHIBITION is reported as 67.83%.

On to `CCCN1C[C@H](NC(=O)c2ccccc2F)[C@@H](c2ccc(OC)cc2)C1`, for which the INHIBITION was 16.55%.

As for `CC(C)NC(=O)c1cc(-c2ccc(S(C)(=O)=O)cc2)c2cnn(C)c2n1`, the INHIBITION is on record as 10.93%.

As for `Cc1ccc(CN2CCCC3(CCN(Cc4ccoc4)CC3)C2)cc1`, the INHIBITION is reported as 78.88%.

In the case of `Cc1ncc2c(n1)CN(CC(=O)Nc1cccnc1)CC2`, the INHIBITION came to 51.94%.

In the case of `Cc1ncccc1NC(=O)[C@H]1C[C@@H]2CCN(Cc3ccsc3)C[C@H]2O1`, the INHIBITION is on record as -30.39%.

Consider `CC(C)[C@@H]1CN(Cc2cnc(C3CCCCC3)nc2)C[C@H]1N(C)C`, for which the INHIBITION was -1.57%.

In the case of `Cc1cc(CN(C)C(=O)c2ccc(F)c(C(F)(F)F)c2)no1`, the INHIBITION amounted to 46.52%.
